KCNQ2 enhance – enhances the rat KCNQ2 potassium channel; O88943; CHO-K1 KCNQ2, FluxOR thallium flux fluorescence; active compounds read high; B-score at 10 µM; hit rate 0.54% among 310,000;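 active means fluorescence ratio B-score at least 3 SD of library B-scores, with initial fluorescence B-score within 3 of them, cut at about 5.3 in these data; same plate scores as AID 2156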;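 further: B-score of peak minus minimum over baseline fluorescence ratio after K+ and Tl+ stimulus; positive B-score means potentiation of KCNQ2 with more thallium influx and brighter signal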
Target sequence (O88943 whole entry, looked up): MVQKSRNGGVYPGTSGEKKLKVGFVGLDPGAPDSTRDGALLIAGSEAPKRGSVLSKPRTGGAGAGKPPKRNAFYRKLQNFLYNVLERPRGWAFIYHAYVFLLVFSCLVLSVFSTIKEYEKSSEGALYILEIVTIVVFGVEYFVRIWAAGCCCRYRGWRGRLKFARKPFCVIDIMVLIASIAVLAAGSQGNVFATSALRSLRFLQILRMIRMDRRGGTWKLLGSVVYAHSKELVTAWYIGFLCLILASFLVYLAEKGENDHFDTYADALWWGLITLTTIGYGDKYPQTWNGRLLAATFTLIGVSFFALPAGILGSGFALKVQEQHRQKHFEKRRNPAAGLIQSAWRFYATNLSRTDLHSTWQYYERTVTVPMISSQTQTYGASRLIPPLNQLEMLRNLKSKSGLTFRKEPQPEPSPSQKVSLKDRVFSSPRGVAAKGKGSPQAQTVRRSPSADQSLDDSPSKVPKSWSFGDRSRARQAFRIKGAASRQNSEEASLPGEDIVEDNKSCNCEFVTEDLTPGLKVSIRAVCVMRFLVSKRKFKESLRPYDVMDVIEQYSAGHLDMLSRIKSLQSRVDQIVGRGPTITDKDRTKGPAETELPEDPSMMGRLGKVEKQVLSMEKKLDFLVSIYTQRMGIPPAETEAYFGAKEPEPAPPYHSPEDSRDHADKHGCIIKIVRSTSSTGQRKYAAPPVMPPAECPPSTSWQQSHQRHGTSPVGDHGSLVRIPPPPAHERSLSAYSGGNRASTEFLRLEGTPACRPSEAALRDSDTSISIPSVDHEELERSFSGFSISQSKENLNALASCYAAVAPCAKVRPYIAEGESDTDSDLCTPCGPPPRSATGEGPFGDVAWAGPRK
KCNQ2 block – KCNQ2 (rat) channel inhibition; CHO-K1 KCNQ2, FluxOR thallium flux, 20 min; active compounds read low; B-score at 10 µM; hit rate 1.1% among 310,000; AID 2156;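 active means fluorescence ratio B-score at most minus 3 library SDs, with starting brightness B-score within 2 library SDs, cut at about -5.5 in these data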
KCNQ2 inh conf – confirmation of rat KCNQ2 potassium channel inhibitors; shares compounds with KCNQ2 block; KCNQ2-expressing cells, thallium flux, inhibition; active compounds read low; activity change, negative = inhibition, % at 10 µM; hit rate 57% among 1,000; AID 493025
KCNQ1 spec – selectivity of KCNQ2 inhibitors against human KCNQ1 | shares compounds with KCNQ2 block | KCNQ1-expressing cells, FluxOR thallium flux fluorescence; active compounds read low | activity change, negative = inhibition, % at 10 µM | hit rate 15% among 1,000;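 active means activity change at least 3 SD of negative controls below their mean in both duplicate wells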;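 further: CHO cells stably transfected with KCNQ1 and depolarized by potassium stimulus; peak minus minimum fluorescence over baseline after thallium addition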
CHO parental ctr – counter-screen for KCNQ2 inhibitors: effect in parental CHO cells | shares compounds with KCNQ2 block | thallium flux counter-screen; active compounds read low | activity change, % at 10 µM | hit rate 14% among 1,000 | AID 493029
KCNQ2 inh confirm – blocks rat KCNQ2 current in automated patch clamp; shares compounds with KCNQ2 block; KCNQ2-expressing cells; calls only at 10 µM; hit rate 49% among 550
Hits are given with their value; - = inactive; . = not tested or not shown; + = active, no number. Most compounds without a hit are left out; they make up all but 1.6% or so of the library. Unless noted, how the calls were made is not given here.

SMILES	KCNQ2 enhance	KCNQ2 block	KCNQ2 inh conf	KCNQ1 spec	CHO parental ctr	others
COc1cc2c(cc1OC)C(C)N(C(=O)c1cc3c(s1)-c1c(C)cccc1OC3)CC2 (stereo not drawn)	-	-6.7	-36%	-	-	KCNQ2 inh confirm=+
Cc1cc(Cl)c2oc(C(=O)N3CCN(c4cccc(C)n4)CC3)c(C)c2c1	.	-	.	.	.
C=CCOc1ccc(/C=C/C(=O)OCC(=O)N(C)CC(=O)Nc2ccc(F)cc2)cc1	.	-	.	.	.
COc1ccc(-n2c(=O)c3c4c(sc3n(CC(=O)NC3CCCC3)c2=O)CCCC4)c(OC)c1	-	-6.7	-	-	-
Cc1ccc(NC(=S)N(C)C(c2ccccc2)c2ccccc2)cc1C	-	-8.36	-25.0%	-	-	KCNQ2 inh confirm=-
COc1ccc2cc(C(c3nnnn3CCc3ccccc3)N3CCCC(C)C3)c(=O)[nH]c2c1 (stereo not drawn)	-	-8.58	-35.0%	-	-	KCNQ2 inh confirm=+
Cc1ccccc1OCC(=O)Nc1ccccc1N1CCCCC1	-	-10	-26%	-	-	KCNQ2 inh confirm=+
CN(C)c1nc(NCc2ccccc2)nc(N/N=C/c2ccc(Cl)cc2Cl)n1	-	-8.8	-	-	-
CC(=O)/C(CN1CCCCC1)=N\O	.	-	.	.	.
CN(C)S(=O)(=O)c1cccc(NC(=S)Nc2cc(Cl)cc(Cl)c2)c1	-	-	.	.	.
O=C(Nc1ccncc1)c1cc2ccccc2cc1O	-	-	.	.	.
Cc1ccc(OCc2cc(C(=O)N3CCC(C(O)C(C)C)CC3)no2)cc1C (stereo not drawn)	-	-	.	.	.
Cc1ccc([C@@H]2[C@@H]3C(=O)N(c4ccccc4)C(=O)[C@@H]3[C@]3(C)C(=O)N(CC4CC4)CC(=O)N23)o1	-	-	.	.	.
O=C(O)CC1(O)C(=O)N(Cc2ccccc2)c2ccccc21 (stereo not drawn)	-	-	.	.	.
Cn1c(CNc2ccc(Cl)cc2)nc2ccccc21	.	-	.	.	.
CC(C)c1ccc(NC(=O)CCc2ccccc2)cc1	-	-	.	.	.
COc1ccc(C(=O)CCN2CCc3cc(OC)c(OC)cc3C2)cc1	-	-9.6	-32%	-	-	KCNQ2 inh confirm=-
O=C(NCC(=O)N1CCN(c2ccccc2O)CC1)c1ccccc1	-	-	.	.	.
COc1ccc(CNC(=O)C2Cc3cc(S(=O)(=O)N4CCCC4)ccc3N2C(C)=O)c(OC)c1 (stereo not drawn)	-	-	.	.	.
CC(C)c1ccc(N(C(=O)CNC(=O)c2ccco2)C(C(=O)NC2CCCC2)c2cccnc2)cc1 (stereo not drawn)	.	-	.	.	.
Cn1c(=O)c2c(ncn2CC(=O)N/N=C/C=C/c2ccccc2[N+](=O)[O-])n(C)c1=O	.	-	.	.	.
COc1cc(/C=C/C(=O)N(Cc2ccccc2)c2ccccn2)cc(OC)c1OC	-	-7.9	-29%	-	-	KCNQ2 inh confirm=+
Cc1ccc2nc(CCc3nc4ccc(C)cc4[nH]3)[nH]c2c1	.	-	.	.	.
O=C(Nc1ccccc1N1CCCCC1)c1cc(S(=O)(=O)N2CCOCC2)ccc1Cl	-	-9	-28%	-	-	KCNQ2 inh confirm=+
O=C(CCN1CCN(c2ccccc2)CC1)c1ccc(Br)cc1	-	-8.2	-22%	-	-	KCNQ2 inh confirm=-
SMILES	KCNQ2 enhance	KCNQ2 block	KCNQ2 inh conf	KCNQ1 spec	CHO parental ctr	others
Cc1c(Cl)cccc1NC(=S)N1CCN(S(=O)(=O)c2cccs2)CC1	.	-	.	.	.
CCCCc1ccc(N=N/C(C(=O)Nc2ccc(NC(C)=O)cc2OC)=C(/C)O)cc1	.	-	.	.	.
O=C(CCN1CCOCC1)c1ccc(Br)cc1	-	-7.4	-47%	-50%	-36%	KCNQ2 inh confirm=-
COC(=O)C(NC(=O)c1ccccc1)(Nc1nc(C)cs1)C(F)(F)F (stereo not drawn)	-	-8.5	-	-	-
CNS(=O)(=O)c1cccc(C(=O)NCC(C)(C)N2CCCCC2)c1	-	-	.	.	.
COc1ccccc1OCC(=O)NN=C(Cc1ccccc1)Cc1ccccc1	-	-6.7	-32%	-	-	KCNQ2 inh confirm=+
O=C(NN=C1CCCCC1)Nc1ccccc1Cl	.	-	.	.	.
O=C(O)/C=C/c1cccc(OCc2ccccc2)c1	-	-	.	.	.
CC(C)=CCc1c(O)c(CC=C(C)C)c2c(c1O)C(=O)CC(c1ccc(O)cc1)O2 (stereo not drawn)	.	-	.	.	.
CSc1ccc(Cl)c(C(=O)NNC(=O)c2csc(N3CCOCC3)n2)c1	.	-	.	.	.
O=C(/C=C/c1cccc(OCc2ccccc2)c1)c1cccnc1	-	-6.8	-29%	-	-	KCNQ2 inh confirm=-
Cc1ccc(NC(=O)c2cc(C)nc3ccccc23)c(Br)c1	-	-6.7	-	-	-
Nc1c(-c2ccccc2)c(CSc2nc3ccccc3[nH]2)nn1-c1ccc(Cl)cc1	.	-	.	.	.
Cc1ccc(NC(=S)N2CCN(S(C)(=O)=O)CC2)cc1Cl	.	-	.	.	.
CC(=O)Nc1ccc(S(=O)(=O)N(C)CC(=O)OC(C)C(=O)N(C)Cc2ccccc2)cc1 (stereo not drawn)	-	-	.	.	.
O=C(CN1C(=O)c2ccc([N+](=O)[O-])cc2C1=O)NCCC1=CCCCC1	-	-	.	.	.
CC(C)(C)n1nnnc1C(c1ccc(F)cc1)N(Cc1ccc(F)cc1)Cc1ccco1 (stereo not drawn)	-	-11	-30%	-	-	KCNQ2 inh confirm=-
COc1ccc(/C=C/C(=O)N(Cc2ccccc2)c2ccccn2)cc1OC	-	-7.7	-18%	-	-	KCNQ2 inh confirm=+
Cc1ccc(SCc2cn3c(C)csc3n2)cc1	-	-8.1	-	-	-
CCN1C(C(=O)Nc2cc(C)on2)=C(O)c2ccccc2S1(=O)=O	-	-	.	.	.
CCN1C(=O)[C@@H]2[C@H](C1=O)[C@@H]1C(=O)Nc3ccccc3C(=O)N1[C@@H]2c1ccc(OC)cc1	.	-	.	.	.
O=C(O)c1ccc(S(=O)(=O)c2ccc([N+](=O)[O-])cc2[N+](=O)[O-])cc1	.	-	.	.	.
Cc1ccccc1NC(=O)C1C2CCCCC21 (stereo not drawn)	.	-	.	.	.
COc1cccc(CN(C)C(=O)c2cc(-c3ccc(F)cc3)nc3ccccc23)c1	.	-	.	.	.
COc1ccc(Cl)cc1C(=O)Nc1ccccc1N1CCCCC1	-	-7.53	-31.5%	-	-	KCNQ2 inh confirm=-
SMILES	KCNQ2 enhance	KCNQ2 block	KCNQ2 inh conf	KCNQ1 spec	CHO parental ctr	others
COc1ccc(C(=O)CCN2CCN(c3ccccc3F)CC2)cc1	.	-	.	.	.
CC1=Nc2ccccc2/C1=C/c1sc(=N)n(-c2nccs2)c1O	-	-9.9	-52%	-62%	-57%	KCNQ2 inh confirm=-
CCCNC(=O)c1ccc(N2CCC3(CC2)CC(c2ccccc2)=NO3)c(NC(=O)c2ccc(Br)cc2)c1	.	-	.	.	.
CCOC(=O)C1=C(C)N(c2ccccc2)C(=O)/C1=C\c1cccs1	.	-	.	.	.
Cc1nn(C(C)C(=O)N2CCCCC2)c(=O)c2c1sc1ccccc12 (stereo not drawn)	-	-8.93	-30.0%	-	-	KCNQ2 inh confirm=+
CCNC(=O)N(CCOC)CC1CCCN(C2Cc3ccccc3C2)C1 (stereo not drawn)	-	-	.	.	.
CCOc1ccccc1/C=C/C(=O)NCC(=O)N1CCC(N(C)C2CCCCC2C)CC1 (stereo not drawn)	.	-	.	.	.
O=C(/C=C/c1ccccc1Cl)N(c1ccccn1)C1CCCCC1	-	-7.44	-	-	-
COCCNC(=O)c1cn(C)c2ccc(S(=O)(=O)N3CCCCC3)cc2c1=O	-	-	.	.	.
COC(=O)c1sc2nc(N3CCCCC3)c3c(c2c1N)CCCC3	-	-	.	.	.
Cc1cccc(CS(=O)(=O)c2ncc(Cl)c(C(=O)NCc3ccccc3)n2)c1	.	-	.	.	.
C=CCNc1nc2ccccc2nc1NS(=O)(=O)c1ccc(Cl)cc1	-	-	.	.	.

Screens (PubChem BioAssay)
